According to the supplement of paper PMC10849652:
Targets with a hit are over-represented here; the source holds about 8,800 in all. About 0.5% of all pairs of compound and target were hits.

What was measured:
Assay in all cases: log2 fold change, soluble protein after heating vs DMSO (PISA); higher = thermal stabilisation; K562 lysate, 10 uM; active = over 0.2 and 3.5 SD of the protein, either way, in both replicates (recomputed)
[1] = compound: C1=CC=C(C=C1)[C@H](COC2=CC3=C(C=C2)NC(=O)N3)NC(=O)C4=CC=CN(C4=O)CC5=CC(=C(C=C5)F)F
Outline: (§1)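 Soluble protein was defined as the supernatant remaining after 21,000xg for 90 min, following pooling of heated aliquots and adjustment to 0.5% NP-40 at 4°C. Before that, crude K562 extract at 1 mg/mL protein in PBS pH 7.4 with 1 mM MgCl2 was treated with 10 μM compound for 30 min and heated for 3 min across 48°C-58°C. Quantification used TMTpro 16plex LC-MS/MS with channel sums equalised, and values are log-two fold changes in thermal stability relative to solvent controls from duplicates.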

[2] = compound: CC1=C(SC2=C1C(=N[C@H](C3=NN=C(N32)C)CC(=O)N)C4=CC=C(C=C4)Cl)C
Outline: as §1

[3] = compound: CC1=C2C(=CC=C1)N=C(N(C2=O)C3=CC=CC=C3C)CN4C=NC5=C(N=CN=C54)N
Outline: as §1

[4] = compound: Cc1sc2c(c1C)C(c1ccc(Cl)cc1)=N[C@@H](CC(=O)OC(C)(C)C)c1nnc(C)n1-2
Outline: as §1

[5] = compound: c1ccc([C@@H]2C[C@H]2NC2CCNCC2)cc1
Outline: as §1

Measured: log2 fold change

MCU (UniProt Q8NE86)
inactive: [1] 0.021 | [2] 0.028 | [3] -0.031 | [4] -0.023 | [5] 0.015

MRPL10 isoform 2 (UniProt Q7Z7H8)
inactive: [1] -0.053 | [2] 0.097 | [3] 0.023 | [4] -0.026 | [5] 0.016

MED10 (UniProt Q9BTT4)
Chain of UniProt Q9BTT4 (Q9BTT4 whole entry, looked up): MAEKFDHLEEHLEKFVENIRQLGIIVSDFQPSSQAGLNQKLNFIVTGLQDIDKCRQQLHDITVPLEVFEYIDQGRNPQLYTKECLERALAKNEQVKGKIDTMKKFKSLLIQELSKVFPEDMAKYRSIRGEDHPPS
inactive: [1] 0.038 | [2] -0.033 | [3] -0.04 | [4] 0.015 | [5] -0.009

KIF2A isoform 4 (UniProt O00139)
inactive: [1] 0.006 | [2] -0.012 | [3] 0.015 | [4] 0.012 | [5] 0.04

MAPK14 (UniProt Q16539)
inactive: [1] 0.007 | [2] 0.024 | [3] 0.034 | [4] -0.04 | [5] -0.015

KLC2 (UniProt Q9H0B6)
inactive: [1] -0.032 | [2] 0.016 | [3] 0.029 | [4] 0.003 | [5] 0.122

KPNA2 (UniProt P52292)
inactive: [1] -0.016 | [2] 0.027 | [3] 0.035 | [4] 0.003 | [5] 0.06

MRPL15 (UniProt Q9P015)
inactive: [1] -0.016 | [2] 0.04 | [3] 0.003 | [4] 0.04 | [5] -0.212

MCMBP (UniProt Q9BTE3)
inactive: [1] -0.016 | [2] 0.035 | [3] 0.019 | [4] -0.013 | [5] 0.057

MAPK12 (UniProt P53778)
Chain of UniProt P53778 (P53778 whole entry, looked up): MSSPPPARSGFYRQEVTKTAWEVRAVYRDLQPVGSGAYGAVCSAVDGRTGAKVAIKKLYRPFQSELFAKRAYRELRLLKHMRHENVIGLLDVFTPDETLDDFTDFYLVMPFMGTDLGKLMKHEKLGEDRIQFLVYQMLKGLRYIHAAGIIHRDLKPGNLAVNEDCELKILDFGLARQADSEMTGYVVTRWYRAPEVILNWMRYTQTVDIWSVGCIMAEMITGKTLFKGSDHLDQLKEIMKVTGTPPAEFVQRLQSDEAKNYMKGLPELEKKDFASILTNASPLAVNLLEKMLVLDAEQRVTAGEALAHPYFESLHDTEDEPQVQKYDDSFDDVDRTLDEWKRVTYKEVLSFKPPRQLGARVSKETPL
inactive: [1] 0.029 | [2] 0.068 | [3] -0.015 | [4] -0.002 | [5] 0.307

KLC1 isoform 6 (UniProt Q07866)
inactive: [1] 0.001 | [2] 0.014 | [3] 0.027 | [4] 0.001 | [5] 0.033

MICU1 isoform 3 (UniProt Q9BPX6)
inactive: [1] -0.018 | [2] 0.027 | [3] -0.035 | [4] -0.043 | [5] 0.196

MAP2K1 (UniProt Q02750)
inactive: [1] -0.012 | [2] 0.016 | [3] -0.047 | [4] -0.048 | [5] 0.081

MAP2K3 isoform 3 (UniProt P46734)
inactive: [1] 0.035 | [2] -0.021 | [3] -0.024 | [4] 0.043 | [5] -0.006

MARK2 (UniProt E9PC69)
inactive: [1] 0.003 | [2] -0.004 | [3] 0.071 | [4] -0.043 | [5] 0.035

LYSMD3 (UniProt Q7Z3D4)
inactive: [1] 0.031 | [2] 0.063 | [3] 0.062 | [4] -0.096 | [5] -0.084

MED13L (UniProt Q71F56)
inactive: [1] -0.034 | [2] 0.029 | [3] 0.028 | [4] -0.095 | [5] 0.014

MAPKAPK2 (UniProt P49137)
Chain of UniProt P49137 (P49137 whole entry, looked up): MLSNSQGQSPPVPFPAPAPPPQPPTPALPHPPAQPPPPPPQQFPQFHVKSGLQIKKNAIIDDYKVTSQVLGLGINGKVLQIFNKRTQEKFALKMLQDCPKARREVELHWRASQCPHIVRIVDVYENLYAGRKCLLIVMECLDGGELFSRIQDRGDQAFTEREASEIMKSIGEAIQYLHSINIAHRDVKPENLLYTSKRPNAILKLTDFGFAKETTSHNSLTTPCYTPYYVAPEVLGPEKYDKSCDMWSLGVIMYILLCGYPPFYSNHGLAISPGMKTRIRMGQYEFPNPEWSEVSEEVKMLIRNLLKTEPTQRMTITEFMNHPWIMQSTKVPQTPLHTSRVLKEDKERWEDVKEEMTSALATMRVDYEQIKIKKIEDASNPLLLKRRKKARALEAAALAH
inactive: [1] 0.043 | [2] 0.008 | [3] -0.053 | [4] 0.004 | [5] -0.051

MED17 (UniProt Q9NVC6)
inactive: [1] 0.009 | [2] 0.021 | [3] 0.016 | [4] 0.021 | [5] 0.02

MAP4K5 (UniProt Q9Y4K4)
inactive: [1] 0.069 | [2] 0.063 | [3] -0.079 | [4] -0.022 | [5] -0.1

LYRM4 (UniProt Q9HD34)
Chain of UniProt Q9HD34 (Q9HD34 whole entry, looked up): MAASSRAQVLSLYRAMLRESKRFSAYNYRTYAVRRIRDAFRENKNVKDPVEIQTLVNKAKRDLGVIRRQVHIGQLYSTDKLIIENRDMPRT
inactive: [1] -0.03 | [2] 0.074 | [3] 0.077 | [4] 0.006 | [5] 0.004

MAP11 (UniProt Q8WVR3)
inactive: [1] -0.103 | [2] 0 | [3] -0.006 | [4] 0.063 | [5] -0.03

MACO1 (UniProt Q8N5G2)
inactive: [1] -0.039 | [2] -0.044 | [3] 0.125 | [4] -0.04 | [5] 0.092

KMT2A isoform 3 (UniProt Q03164)
Chain of UniProt Q03164 (Q03164 whole entry, looked up): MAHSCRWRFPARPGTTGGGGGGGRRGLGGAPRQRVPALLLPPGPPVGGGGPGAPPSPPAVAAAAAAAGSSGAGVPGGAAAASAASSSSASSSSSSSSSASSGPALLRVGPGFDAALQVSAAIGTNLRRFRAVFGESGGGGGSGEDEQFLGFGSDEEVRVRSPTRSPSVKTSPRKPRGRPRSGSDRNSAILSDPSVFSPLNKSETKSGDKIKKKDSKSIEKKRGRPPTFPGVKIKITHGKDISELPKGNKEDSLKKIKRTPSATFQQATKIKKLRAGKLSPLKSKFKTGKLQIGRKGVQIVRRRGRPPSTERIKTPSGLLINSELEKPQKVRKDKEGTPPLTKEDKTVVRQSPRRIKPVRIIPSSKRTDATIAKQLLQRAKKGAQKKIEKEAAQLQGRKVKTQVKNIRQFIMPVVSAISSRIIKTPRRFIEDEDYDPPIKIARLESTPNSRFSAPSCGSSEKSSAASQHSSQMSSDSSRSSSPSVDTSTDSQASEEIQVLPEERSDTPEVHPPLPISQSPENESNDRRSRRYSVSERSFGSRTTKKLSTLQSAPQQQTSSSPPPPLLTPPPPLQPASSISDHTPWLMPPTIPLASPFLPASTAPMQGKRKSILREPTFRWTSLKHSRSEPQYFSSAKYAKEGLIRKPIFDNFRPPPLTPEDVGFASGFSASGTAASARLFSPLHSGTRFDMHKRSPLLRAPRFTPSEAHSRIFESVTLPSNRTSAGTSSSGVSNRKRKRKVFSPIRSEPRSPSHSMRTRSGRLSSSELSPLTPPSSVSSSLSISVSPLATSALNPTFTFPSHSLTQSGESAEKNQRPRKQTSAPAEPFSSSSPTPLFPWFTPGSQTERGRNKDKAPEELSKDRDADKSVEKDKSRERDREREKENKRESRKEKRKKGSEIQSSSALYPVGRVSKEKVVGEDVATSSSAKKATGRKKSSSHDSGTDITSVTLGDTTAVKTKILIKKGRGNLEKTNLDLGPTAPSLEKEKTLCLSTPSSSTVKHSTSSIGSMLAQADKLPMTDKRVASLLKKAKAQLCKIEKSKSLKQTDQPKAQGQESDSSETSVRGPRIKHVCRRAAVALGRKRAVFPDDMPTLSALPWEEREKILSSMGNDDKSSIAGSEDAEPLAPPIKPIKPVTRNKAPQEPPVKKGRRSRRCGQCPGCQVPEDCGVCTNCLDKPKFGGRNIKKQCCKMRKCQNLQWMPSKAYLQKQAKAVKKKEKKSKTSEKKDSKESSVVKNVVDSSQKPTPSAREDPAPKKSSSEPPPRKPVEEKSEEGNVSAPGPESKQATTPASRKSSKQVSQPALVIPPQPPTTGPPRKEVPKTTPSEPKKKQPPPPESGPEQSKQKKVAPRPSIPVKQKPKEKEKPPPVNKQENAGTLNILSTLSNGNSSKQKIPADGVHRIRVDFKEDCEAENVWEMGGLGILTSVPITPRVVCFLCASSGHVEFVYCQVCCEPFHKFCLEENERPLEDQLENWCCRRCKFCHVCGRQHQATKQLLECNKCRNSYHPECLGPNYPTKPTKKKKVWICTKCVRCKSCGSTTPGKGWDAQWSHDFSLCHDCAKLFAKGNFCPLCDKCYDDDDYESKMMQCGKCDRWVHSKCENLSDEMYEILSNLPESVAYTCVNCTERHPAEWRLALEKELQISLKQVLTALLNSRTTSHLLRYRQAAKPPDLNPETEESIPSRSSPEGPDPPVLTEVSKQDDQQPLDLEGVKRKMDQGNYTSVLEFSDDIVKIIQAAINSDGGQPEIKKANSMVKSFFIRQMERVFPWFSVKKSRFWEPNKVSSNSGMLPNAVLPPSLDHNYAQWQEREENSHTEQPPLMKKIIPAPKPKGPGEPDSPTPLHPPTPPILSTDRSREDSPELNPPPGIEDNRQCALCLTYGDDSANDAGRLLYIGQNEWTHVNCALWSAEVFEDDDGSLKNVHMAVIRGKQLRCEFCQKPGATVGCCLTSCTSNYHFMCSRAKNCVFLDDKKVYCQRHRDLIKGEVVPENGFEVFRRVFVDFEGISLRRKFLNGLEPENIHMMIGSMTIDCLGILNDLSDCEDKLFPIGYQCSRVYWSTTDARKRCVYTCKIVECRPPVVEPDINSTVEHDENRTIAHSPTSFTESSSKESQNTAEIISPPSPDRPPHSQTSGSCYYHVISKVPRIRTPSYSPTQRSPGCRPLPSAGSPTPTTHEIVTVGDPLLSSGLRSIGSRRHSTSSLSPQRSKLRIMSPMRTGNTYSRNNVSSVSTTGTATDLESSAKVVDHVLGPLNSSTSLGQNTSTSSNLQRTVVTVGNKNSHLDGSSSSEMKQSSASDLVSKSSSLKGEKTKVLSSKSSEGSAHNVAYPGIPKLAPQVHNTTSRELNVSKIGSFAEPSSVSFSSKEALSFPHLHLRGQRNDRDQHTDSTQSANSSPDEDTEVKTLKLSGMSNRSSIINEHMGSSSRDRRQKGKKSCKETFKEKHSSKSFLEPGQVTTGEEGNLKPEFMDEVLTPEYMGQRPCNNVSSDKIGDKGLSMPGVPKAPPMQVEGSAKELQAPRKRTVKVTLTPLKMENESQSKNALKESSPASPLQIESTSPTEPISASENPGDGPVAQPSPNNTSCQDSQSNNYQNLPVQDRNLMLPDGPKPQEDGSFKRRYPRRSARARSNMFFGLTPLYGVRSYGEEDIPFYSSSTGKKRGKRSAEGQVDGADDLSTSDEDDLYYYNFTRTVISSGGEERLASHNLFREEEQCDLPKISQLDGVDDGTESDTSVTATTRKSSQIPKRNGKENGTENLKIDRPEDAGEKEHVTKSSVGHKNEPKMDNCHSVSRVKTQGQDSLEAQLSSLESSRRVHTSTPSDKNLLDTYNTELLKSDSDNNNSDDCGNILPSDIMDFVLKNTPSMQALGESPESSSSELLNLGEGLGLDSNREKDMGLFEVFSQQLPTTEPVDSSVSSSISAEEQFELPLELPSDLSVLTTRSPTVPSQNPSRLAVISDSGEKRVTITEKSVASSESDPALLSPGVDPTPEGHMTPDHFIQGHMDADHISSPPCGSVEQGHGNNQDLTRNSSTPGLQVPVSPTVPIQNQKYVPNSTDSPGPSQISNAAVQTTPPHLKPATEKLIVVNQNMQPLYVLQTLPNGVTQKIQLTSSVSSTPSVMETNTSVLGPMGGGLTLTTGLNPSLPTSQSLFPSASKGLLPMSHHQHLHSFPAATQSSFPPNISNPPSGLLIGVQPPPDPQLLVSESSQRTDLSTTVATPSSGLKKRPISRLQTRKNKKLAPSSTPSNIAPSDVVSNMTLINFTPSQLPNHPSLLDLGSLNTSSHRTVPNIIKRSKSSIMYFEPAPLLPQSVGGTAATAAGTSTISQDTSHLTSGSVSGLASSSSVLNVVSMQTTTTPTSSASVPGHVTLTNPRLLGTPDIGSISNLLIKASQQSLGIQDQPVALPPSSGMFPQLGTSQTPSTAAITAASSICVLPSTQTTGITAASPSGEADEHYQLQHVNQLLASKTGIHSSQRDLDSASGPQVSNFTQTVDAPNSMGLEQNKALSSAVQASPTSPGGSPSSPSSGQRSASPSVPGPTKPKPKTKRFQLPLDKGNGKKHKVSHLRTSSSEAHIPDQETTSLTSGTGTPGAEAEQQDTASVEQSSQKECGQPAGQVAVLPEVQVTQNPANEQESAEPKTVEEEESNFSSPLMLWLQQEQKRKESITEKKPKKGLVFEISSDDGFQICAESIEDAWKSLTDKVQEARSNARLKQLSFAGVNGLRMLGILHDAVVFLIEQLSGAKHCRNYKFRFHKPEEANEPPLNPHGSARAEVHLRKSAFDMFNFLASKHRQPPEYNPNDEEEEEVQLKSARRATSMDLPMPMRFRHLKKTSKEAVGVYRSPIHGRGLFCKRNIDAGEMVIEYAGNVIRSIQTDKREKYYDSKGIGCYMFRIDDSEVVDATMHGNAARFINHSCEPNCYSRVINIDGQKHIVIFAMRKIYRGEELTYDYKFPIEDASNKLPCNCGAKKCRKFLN
inactive: [1] 0.043 | [2] 0.09 | [3] -0.009 | [4] -0.025 | [5] 0.016
